D2 ag-1 – agonists of human D2 dopamine receptor (beta-arrestin); 360,000 tested, 0.084% active; activation, % (test concentration not listed); DiscoveRx PathHunter D2 beta-arrestin, luminescence, 90 min; 100% = 57 uM dopamine signal; AID 624465; P14416; in the data active = activation above about 40%; inconclusive = between about 15% and that limit
Target sequence (P14416 whole entry, looked up): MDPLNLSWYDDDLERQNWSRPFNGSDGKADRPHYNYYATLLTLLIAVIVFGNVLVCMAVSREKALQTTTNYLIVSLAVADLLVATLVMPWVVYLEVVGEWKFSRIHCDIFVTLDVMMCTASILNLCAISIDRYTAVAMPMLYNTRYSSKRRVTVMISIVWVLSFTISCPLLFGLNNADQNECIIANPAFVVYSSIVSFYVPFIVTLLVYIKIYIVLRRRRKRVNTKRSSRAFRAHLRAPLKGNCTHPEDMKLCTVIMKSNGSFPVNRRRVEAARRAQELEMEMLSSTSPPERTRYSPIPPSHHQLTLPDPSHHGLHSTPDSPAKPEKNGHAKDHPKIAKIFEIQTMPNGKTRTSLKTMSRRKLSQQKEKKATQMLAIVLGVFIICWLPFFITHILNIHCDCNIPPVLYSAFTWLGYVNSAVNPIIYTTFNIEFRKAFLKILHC
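Agonist mode: compounds alone added to overnight-plated D2 PathHunter cells for 90 min at 37 C, with 57 uM final dopamine (EC100) defining full response. Beta-arrestin recruitment detected by chemiluminescent reagent, read after 1 h at ambient temperature.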
D2 ag-2 – activates the human D2 dopamine receptor. P14416. HEK293 T-REx D2 cells, calcium flux agonist mode. activation, % at 2 µM. 340,000 tested, 0.53% active. AID 485358;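 active = activation over 3 SD above normal in the single-dose calcium agonist read, cut at about 30% in these data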; also: 0% is about no effect
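In this primary screen, compounds producing a positive calcium signal within 180 s of addition to tetracycline-induced, force-coupled HEK293 Trex D2 cells are flagged; cells are dye-loaded with a no-wash calcium kit beforehand.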
D2 PAM-1 – positive allosteric modulators of human D2 dopamine receptor; P14416; DiscoveRx D2 beta-arrestin cells, luminescence, 90 min; 100% = 57 uM dopamine signal; potentiation, % (test concentration not listed); 360,000 tested, 0.23% active; AID 624464; in the data active = potentiation above about 50%; inconclusive = mostly about 30% to 49%
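PathHunter D2 cells, attached overnight at 37 deg C, received compound in DMSO plus dopamine at EC20 (50 nM final) for 90 min at 37 deg C. Beta-arrestin recruitment was read as luminescence after 1 h with detection reagent at ambient temperature.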
D2 antagonist – antagonizes the human D2 dopamine receptor. inhibition, % at 10 µM. P14416. 340,000 tested, 2% active. HEK293 TREx D2 cells, calcium flux, dopamine EC80; in the data active = inhibition above about 30%; inactive = below that, where a call was filed; also: 0% is about no effect
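Antagonism is scored as inhibition of an EC80 dopamine-evoked calcium signal in a force-coupled, tetracycline-inducible HEK293 T-REx D2 line, with compound present 180 s before agonist.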
D2 PAM-2 – positive allosteric modulators of human D2 dopamine receptor; P14416; AID 485347; HEK293 T-REx D2, calcium flux, EC20 dopamine potentiation; 340,000 tested, 0.34% active; potentiation, % at 10 µM;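 active = potentiation over 3 SD above the plate norm, cut at about 30% in these data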; also: 0% is about no effect
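Tetracycline-induced Hek293 Trex D2 cells, force-coupled to calcium, loaded with no-wash calcium dye. Compound added with 180 s kinetic read for agonism, then EC20 dopamine and a further 180 s read for potentiation.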
D3 ag – activates human D3 dopamine receptor beta-arrestin recruitment | shares compounds with D2 ag-2 | DiscoveRx D3 beta-arrestin cells, luminescence, 90 min | Potency, µM (doses to about 76.9 µM), without a hit: at the highest dose activation, hits mostly activators | 2,300 tested, 4% active;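 also: potency is read from the fitted curve at half-maximal effect; 100% = dopamine control response; nearly all actives have a fitted effect of over 70% in size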
D2 ag-3 – counter-screen for D3 agonists: human D2 dopamine receptor agonism. shares compounds with D2 ag-2. DiscoveRx PathHunter D2 beta-arrestin, luminescence, 90 min; response scale: percent relative to full dopamine signal. Potency, µM (doses to about 76.9 µM), inactives show at the highest dose activation, usual class: activators. 2,300 tested, 5.9% active; also: potency is read from the fitted curve at half-maximal effect; % of control where 0% means no effect; nearly all actives have a fitted effect of over 70% in size
* marks the source's active call; other numbers are inactive results; ? = inconclusive; nt = no result shown. Rows were chosen to be rich in hits. Some 2.4% of all compounds tested hit in one or more screens of this group. Unless noted, calls follow the shape of the dose curve; as a rule, active = well fitted activation curve with a large enough effect; inconclusive = small, poorly fitted or top-dose-only effect; inactive = flat fitted curve, though single readings scatter.

SMILES	D2 ag-1	D2 ag-2	D2 PAM-1	D2 antagonist	D2 PAM-2	D3 ag	D2 ag-3
O=C(NCc1ccc2c(c1)OCO2)c1nc(Cn2cc(Br)cn2)no1	2.1	nt	-4.4	nt	nt	-0.8%	-2.6%
COc1ccc(C2=NN(C(=O)CSc3ncccn3)C(c3ccc(OC)cc3)C2)cc1 (stereo not drawn)	-1.5	1.0	-21.4	17.4	13.0	nt	nt
OC(CNCc1ccccc1)COCc1ccc(Cl)cc1 (stereo not drawn)	-2.5	0.9	-6.9	-12.1	12.6	nt	nt
COc1ccccc1N1CCN(CC(O)COc2ccc3c(C)cc(=O)oc3c2)CC1 (stereo not drawn)	?	24.9	5.5	72.1*	-24.3	0.8%	22.4%
O=C(Nc1cccs1)Nc1ccccc1Cl	-1.1	0.2	-5.5	-0.6	-5.4	nt	nt
O=C(NCC1CCCO1)C(=O)NCC(c1ccco1)N1CCN(c2ccccc2F)CC1 (stereo not drawn)	10.1	58.1*	5.8	48.2*	-11.4	31.6µM*	?
O=C(Nc1cccc(C(=O)O)c1)/C(=C\c1ccc2c(c1)OCO2)NC(=O)c1ccccc1Cl	-7.0	0.0	-7.1	-7.2	5.0	nt	nt
COc1ccc(CNC(=O)C2CCN(S(=O)(=O)c3cccc4nonc34)CC2)cc1OC	nt	0.6	nt	nt	6.8	nt	nt
COc1cc(C(=O)Nc2ccc(OCc3cc(=O)n4cccc(C)c4n3)cc2)cc(OC)c1OC	nt	-0.9	nt	nt	-8.7	nt	nt
O=S(=O)(CCN1CCN(c2ccccn2)CC1)c1ccc(Cl)cc1Cl	3.4	50.3*	-8.9	12.0	-6.3	19.1%	10.5%
CC(C)(C)c1ccc(C(=O)NCCCNC(=O)c2ccco2)cc1	-2.6	0.2	-3.5	12.8	-3.0	nt	nt
Cc1nc2sc(C(c3ccccc3)N3CCN(C(=O)c4ccco4)CC3)c(O)n2n1 (stereo not drawn)	-0.8	62.4*	-12.2	10.0	-27.5	-2.8%	-3.7%
COc1ccc(C(=O)/C=C/c2cc(OC)c(O)c(OC)c2)c(F)c1	-3.8	25.5	-27.4	33.3*	-0.1	3.1%	-5.9%
CCn1nc(C(=O)N2CCN(Cc3ccc4c(c3)OCO4)CC2)c2ccccc2c1=O	-2.2	50.1*	-9.9	16.3	-23.7	-9.5%	3.3%
CN(Cc1ccccc1)C(=O)c1[nH]cnc1C(=O)Nc1ccon1	-1.1	0.2	-6.3	4.7	-5.6	nt	nt
Brc1cccc(CN2CCCCCC2)c1	-3.1	-0.8	-4.1	-2.2	-12.3	nt	nt
CN(C)S(=O)(=O)c1cc(NC(=O)CN2CCN(c3ccccc3)CC2)ccc1Cl	?	70.6*	14.9	63.9*	-19.4	50.1µM*	?
O=C(NCC(c1ccco1)N1CCN(c2ccccc2F)CC1)c1ccco1 (stereo not drawn)	?	32.4*	8.4	53.7*	-10.4	?	?
COc1cc(NC(=O)c2cc(-c3ccccc3)on2)cc(OC)c1OC	-4.4	-0.7	-23.1	-0.7	-3.4	nt	nt
Cn1c2ccccc2c(=O)c2c(=O)n(-c3ccccc3)c(C3CCCCC3)nc21	-1.0	-1.1	-0.9	2.0	-2.1	nt	nt
CCNC(=O)C1(C)CCN(C(=O)c2c(-c3ccccc3)noc2C)C1 (stereo not drawn)	-7.6	nt	1.5	nt	nt	nt	nt
COc1ccc(CCNc2nc3c(-c4cccc(C)c4)nnn3c3ccccc23)cc1OC	nt	nt	nt	nt	-6.5	nt	nt
Cn1c(=O)oc2cc(S(=O)(=O)NCCN3CCN(c4ccccc4F)CC3)ccc21	1.0	54.9*	-8.1	76.5*	-24.5	11.7%	22.4%
CC(=O)N1CCN(C(c2ccccc2)c2ccccc2)CC1	-3.3	nt	-5.8	nt	nt	nt	nt
Oc1c(CN2CCN(c3ccccn3)CC2)cc(Cl)c2cccnc12	-16.1	83.0*	-62.8	89.2*	-31.5	-21.3%	?
OCCSc1ncnc2c1oc1ccccc12	-2.2	0.8	-20.9	6.8	5.5	nt	nt
COc1ccc(Oc2cc(C)c3ccccc3n2)cc1	?	43.9*	?	44.6*	-19.0	?	?

Compound activity (PubChem BioAssay)
